# Bioassay records: PubChem, National Center for Advancing Translational Sciences (NCATS)
# D3 ag: qHTS of D3 Dopamine Receptor Agonist: qHTS. D3R DiscoveRx beta-arrestin cells, luminescence, 90 min. max activation, %. 0.58% of 410,000 active. AID 652048, 2013; in the data active = max activation above about 30%; also: 0% is about no effect
# Target sequence (P35462 whole entry, looked up): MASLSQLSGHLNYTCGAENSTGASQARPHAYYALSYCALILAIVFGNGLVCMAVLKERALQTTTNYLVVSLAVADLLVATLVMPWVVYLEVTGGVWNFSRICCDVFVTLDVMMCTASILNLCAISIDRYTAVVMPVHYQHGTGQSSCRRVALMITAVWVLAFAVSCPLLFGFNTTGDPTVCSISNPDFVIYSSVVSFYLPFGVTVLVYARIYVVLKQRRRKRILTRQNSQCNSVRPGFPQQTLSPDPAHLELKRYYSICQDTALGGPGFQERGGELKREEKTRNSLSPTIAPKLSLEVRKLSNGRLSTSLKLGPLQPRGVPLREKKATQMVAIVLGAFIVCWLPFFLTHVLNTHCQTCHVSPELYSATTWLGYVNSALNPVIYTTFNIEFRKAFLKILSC
#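 Agonist mode: compounds and dopamine controls were applied to plated cells for 90 min at 37 degrees C after an overnight attachment at 1500 cells/well. Luminescent read-out followed 30 - 60 minutes at room temperature with DiscoveRx detection reagent.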
# S2 tox: Viability Counterscreen for Primary qHTS for Inhibitors of ATXN expression; Potency, µM (top dose mostly 56.7 µM), usual class: cytotoxic; S2 cells (HEK-293 line with an ATXN2-luciferase reporter) viability, CellTiter-Fluor protease fluorescence, 24 h; 0.49% of 400,000 active; AID 651635, 2014; also: potency is read from the fitted curve at half-maximal effect; nearly all actives have a fitted effect of over 40% in size
# HepG2 viability: qHTS for Inhibitors of TGF-b: Cytotox Counterscreen. Potency, µM (titrated, usually from 46.1 µM), for inactives: at the top dose activity change, negative = cytotoxicity, actives largely listed as cytotoxic. 0.76% of 410,000 active. HepG2 CAGA-GFP viability, ATP luminescence, 18 h; also: potency is read from the fitted curve at half-maximal effect
#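 CellTiter-Glo luminescence gave cytotoxicity after 18 hours at 37 degrees C. The cells were HepG2 CAGA-GFP in 1% FBS DMEM, stimulated with 500 pg/mL TGF-beta after compound addition. %Activity was normalised to no-cell wells (complete cell-killing) and DMSO (no toxicity), and curves were fitted and classified.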
# ATXN2 expr inh: Primary qHTS for Inhibitors of ATXN expression. HEK-293 ATXN2-luciferase reporter, luminescence, 24 h. Potency, µM (highest dose often 57 µM), without a hit: top-dose activity change, negative = inhibition, actives largely listed as inhibitors. 0.72% of 360,000 active; also: potency is read from the fitted curve at half-maximal effect; % is scaled to controls: 0 for no effect and ±100 for the full control effect; nearly all actives have a fitted effect of over 55% in size
#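 qHTS (up to 57 uM final) was run with 24 h compound exposure of reporter cells at 37 °C. Each well was multiplexed: SteadyGlo luminescence measured ATXN2-luciferase expression after a fluorogenic Gly-Phe-AFC viability readout (25 uM final).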
# D3 antag: qHTS of D3 Dopamine Receptor Antagonist: qHTS. D(3) dopamine receptor (Homo sapiens), P35462. D3R cells, DiscoveRx beta-arrestin luminescence, antagonist mode; hits give low values. max response, negative = inhibition, %. 2.5% of 360,000 active. AID 652054, 2013; in the data active = max response below about -50%; inconclusive = no clear call, values can overlap the other calls; also: % is scaled to controls: 0 for no effect and ±100 for the full control effect
#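 Cells plated overnight at 1500 cells/well, then exposed to library compounds with dopamine controls for 90 minutes at 37 degrees C. DiscoveRx reagent added for 30–60 minutes at room temperature; luminescence read, quantitative HTS format.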
# TGFb SMAD3 inh: qHTS for Inhibitors of TGF-b; HepG2 CAGA-GFP TGF-b/SMAD3 reporter, GFP fluorescence, 18 h; TGF-beta stimulated, 500 pg/mL final; Potency, µM (highest dose often 46.1 µM), inactives show top-dose activity, negative = inhibition, actives largely listed as inhibitors; 1.2% of 410,000 active; AID 588855, 2011; also: potency is read from the fitted curve at half-maximal effect; % is scaled to controls: 0 for no effect and ±100 for the full control effect; nearly all actives have a fitted effect of over 65% in size
#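 Inhibition was scored as loss of TGF-beta-induced (500 pg/mL final, 18 hours, 37 degrees C) GFP in HEPG2 cells carrying a CAGA-GFP reporter, in DMEM with 1% FBS. Well GFP was summed per cell; Activity was normalised to unstimulated and stimulated DMSO wells, then concentration-response fitting.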
# * = called active by the depositor; i = inactive; ? = inconclusive; . = not tested or not shown; ! = a repeat was not active; [ ] = another dose, or the depositor's remark. Only some compounds are listed: those with a hit (about 4.7% of all), similar ones and a draw of the others. Unless noted, calls follow the shape of the dose curve; as a rule, active = well fitted curve in the direction sought with a large enough effect; inconclusive = small, poorly fitted or top-dose-only effect, or another doubt; inactive = no such curve, though single readings can be large; an effect the other way counts as inactive or inconclusive.
SMILES,D3 ag,S2 tox,HepG2 viability,ATXN2 expr inh,D3 antag,TGFb SMAD3 inh
Cc1cc(C)cc(Cn2ncc(Cl)c(Cl)c2=O)c1,-9,?,-65%,?,-59*,?
Cc1ccc2[nH]c3c(c2c1)CCCC3C(N)=O (stereo unspecified),-1,i,-5%,-2%,-8,-13%
COc1cc(OC)cc(-c2nc3ccccc3c(=O)n2OC(=O)c2ccccc2C)c1,34*,i,-39%,.,81,?
N/C(=N\O)c1ccc(N2CCN(c3ncccc3C(F)(F)F)CC2)nc1,31*,i,0%,1%,40,12%
O=C(N/N=C/c1ccc(O)cc1O)C1CC1,-1,i,8%,.,-92*,-2%
Cc1ccc(C)c(N2CCN(c3nc4c(S(=O)(=O)c5ccccc5)nnn4c4ccc(Cl)cc34)CC2)c1,4,i,-20%,-2%,.,-9%
Cn1cc(S(=O)(=O)N2CCCCCC2)cc1C(=O)N1CCN(c2ccc(Cl)cc2)CC1,1,?,2%,?,.,?
Cc1oc(-c2ccc3c(c2)OCCO3)cc1C(=O)O,3,?,-57%,7.1µM*,0,5%
Cc1ccc(NC(=O)N2CCC(N3CCN(Cc4ccccc4)C(=O)C3=O)CC2)cc1Cl,4,i,6%,15%,.,0%
O=c1oc(-c2ccco2)nc2c1cnn2-c1ccccc1,6,i,3%,1%,-24,2%
Cc1cccc(NS(=O)(=O)c2ccc(Cl)c(C(=O)Nc3ccccc3C)c2)c1,6,i,-22%,-22%,.,?
CCc1nn(CC(=O)NC(C)CCc2ccccc2)c(=O)c2cc3c(OC)cccc3n12 (stereo unspecified),-5,i,-24%,-2%,.,-23%
Cc1cccc(C)c1-n1nnnc1C(c1ccnc2ccccc12)N1CCN(CCN(C)C)CC1 (stereo unspecified),3,i,.,8%,-9,.
CCN(CC)C(=O)c1[nH]cnc1C(=O)NCC(=O)OCc1ccccc1,39*,i,-3%,0%,45,0%
C=C1C(=O)O[C@H]2C[C@H]1[C@@H](OC(C)=O)C/C(C)=C/CC/C(C)=C\CC[C@]2(C)O,-23,7.9µM*,-102%,5.6µM*,?,3.2µM*
Cc1ccc2cc(C)c(SCC(=O)Nc3ccc(S(=O)(=O)N4CCCC4)cc3)nc2c1,-4,i,-3%,0%,35,1%
CC1CCN(CC(=O)Nc2ccc(Cl)cc2[N+](=O)[O-])CC1,2,i,3%,1%,-10,17%
CC1CCN(c2ccc3c(c2)S(=O)(=O)c2cccc(C(=O)NCc4cccc(F)c4)c2C3=O)CC1,106*,.,10%,11%,100,2%
CC(C)NC[C@@H](C(=O)N1CCN(c2ncnc3c2[C@H](C)C[C@H]3O)CC1)c1ccc(Cl)cc1,.,.,.,19µM*,.,.
COc1ccc(CC(=O)NNC(=S)Nc2ccccc2)cc1Cl,5,?,4%,9%,-8,-20%
CCc1ccc(C(c2ccccc2)c2c(C)[nH]c3ccccc23)s1 (stereo unspecified),-3,.,-96%,?,.,?
Cc1ccccc1NC(=O)COC(=O)c1ccc(S(C)(=O)=O)c([N+](=O)[O-])c1,-14,i,10µM*!,-19%,-98*,7.9µM*
CC(=O)N1CCOc2cc(S(=O)(=O)N(C)Cc3ccccc3)c(Cl)cc21,-11,i,0%,-3%,.,30%
COc1cc(C)c(C)cc1S(=O)(=O)N1CCN(Cc2ccc3c(c2)OCO3)CC1,-16,i,-5%,-1%,-55*,-5%
COc1cccc(NC(=O)CN(CCc2ccccc2)S(=O)(=O)c2ccc(Cl)cc2)c1,-10,i,-42%,6%,.,-30%
